SMARCA2 act: SMARCA2 (BRM) function activators, primary screen, cell-based, luminescence, high throughput; MG213 cells, MMTV-luciferase reporter, dexamethasone, overnight; activation, % at 9.1 µM; 1% of 370,000 active; AID 652017, 2013; in the data active = activation above about 7.8%;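 note: 0% = vehicle wells and 100% = reference activator wells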
ssDAF12 agonist: S. stercoralis DAF-12 nuclear receptor activators, primary screen, cell-based, luminescence, HEK293, GRIP1 co-expression, lit1-tk-luc | HEK293 ssDAF-12/GRIP1 lit1-tk-luc reporter; % of 3 µM dafachronic acid response | activation, % at 6.8 µM | 1% of 370,000 active;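 active = activation above the mean over all tested compounds plus 3 SD, cut at about 0.9% in these data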;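 note: 0% = DMSO-only wells and 100% = 3 µM delta7-dafachronic acid wells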
DAX1 inh-1: DAX1 (NR0B1) inhibitors, primary screen, cell-based, HEK293, Gal4-DAX1, luciferase luminescence | HEK293 Gal4-DAX1 luciferase reporter | Nuclear receptor subfamily 0 group B member 1 (Homo sapiens), P51843 | AID 504766, 2011 | 0.99% of 340,000 active | inhibition, % at 6.75 µM;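 active = inhibition above the mean over all tested compounds plus 3 SD, cut at about 4.2% in these data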;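 note: 0% = DAX1-transfected cells with DMSO and 100% = empty-vector control cells with DMSO; inhibition shows as a rise in luminescence from relieved DAX1 repression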
Target sequence (P51843 207-470 limits assumed): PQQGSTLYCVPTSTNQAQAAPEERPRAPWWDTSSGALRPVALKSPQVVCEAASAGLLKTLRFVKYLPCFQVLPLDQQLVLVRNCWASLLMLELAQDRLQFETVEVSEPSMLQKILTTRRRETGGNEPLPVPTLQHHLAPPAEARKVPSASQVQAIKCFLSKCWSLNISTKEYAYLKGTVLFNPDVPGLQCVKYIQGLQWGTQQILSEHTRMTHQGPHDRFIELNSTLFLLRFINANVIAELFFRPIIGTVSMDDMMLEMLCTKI
hcDAF12 agonist: H. contortus DAF-12 nuclear receptor activators, primary screen, cell-based, luminescence, HEK293, lit1-tk-luc reporter; 1.4% of 370,000 active; activation, % at 6.8 µM; HEK293 hcDAF-12 lit1-tk-luc reporter; 0% DMSO, 100% Δ7-dafachronic acid;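 active = activation above the mean of all tested compounds plus 3 SD, cut at about 5.5% in these data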;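 note: 100% = response to 3 µM Δ7-dafachronic acid high control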
DAX1 inh-2: DAX1 (NR0B1) inhibitors on StAR promoter, primary screen, cell-based, luminescence, SF-1 (NR5A1), full-length DAX-1. HEK293T StAR-luciferase reporter, SF-1/DAX-1 repression relief. inhibition, % at 6.8 µM. 1.1% of 370,000 active. AID 652010, 2013;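 active = inhibition above the mean over all tested compounds plus 3 SD, cut at about 3.6% in these data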;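 note: 0% = DAX-1 cells with DMSO and 100% = cells lacking DAX-1 with DMSO; higher inhibition means more luminescence from relief of DAX-1 repression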
hgDAF-12 ag: H. glycines DAF-12 receptor agonists, primary screen, cell-based, luminescence, HEK293, GAL4 fusion, UAS-luciferase; HEK293 GAL4-hgDAF12 UAS-luciferase reporter, agonist luminescence; normalized to butyrate control; activation, % at 6.8 µM; 1.8% of 370,000 active;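 active = activation above a cutoff set at the mean of all screened compounds plus 3 SD, cut at about 10% in these data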;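 note: 0% = DMSO wells and 100% = sodium butyrate wells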
DAX1 conf: DAX1 (NR0B1) inhibitors relieving SF-1 repression, confirmation, cell-based, luminescence, HEK293T, full-length DAX-1, SF-1 activated StAR promoter | shares compounds with DAX1 inh-2 | HEK293T StAR-promoter luciferase reporter, SF-1/DAX-1 repression | inhibition, % at 6.8 µM | 87% of 2,400 active | AID 652134, 2013;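 active = inhibition above the average of every tested compound plus 3 SD, cut at about 3.8% in these data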;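 note: 0% = DAX-1 cells with DMSO and 100% = no DAX-1 control cells with DMSO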
SF1 mutant ctr: StAR reporter signal changes without DAX1, counter-screen for DAX1 inhibitor project, cell-based, luminescence, AF-2 mutant SF-1, transactivation | shares compounds with DAX1 inh-2 | HEK293 StAR-luciferase, SF-1 AF2 mutant | inhibition, % at 6.8 µM | 78% of 2,400 active | AID 652136, 2013;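 active = inhibition above the mean of all tested compounds plus 3 SD, cut at about 3% in these data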;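 note: 0% = DAX-1 transfected cells with DMSO and 100% = cells without DAX-1 with DMSO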
* = called active by the depositor; . = no result shown. The list is not random: actives were taken first. Their share in the collection is about 4.8%.

SMILES | SMARCA2 act | ssDAF12 agonist | DAX1 inh-1 | hcDAF12 agonist | DAX1 inh-2 | hgDAF-12 ag | DAX1 conf | SF1 mutant ctr
N/C(Cc1nc2ccccc2s1)=N\O | -4.6 | -0.3 | 1.6 | 1.0 | 0.1 | -1.3 | . | .
COc1ccc(C(=O)Nc2ccc(N3CCN(C)CC3)cc2)cc1 | 5.8 | 0.9 | 2.2 | 1.8 | 1.6 | 7.9 | . | .
COCCOC(=O)C1=C(C)N=C2SCCC(=O)N2C1c1ccc(OC(=O)c2ccco2)cc1 (configuration not stated) | -3.8 | -0.5 | 0.5 | 0.2 | 0.0 | -2.7 | . | .
O=C(O)c1cnn2cc(-c3[nH]ncc3[N+](=O)[O-])cnc12 | -1.1 | -1.2 | 3.9 | -1.4 | 0.0 | -0.8 | . | .
O=C(c1ccccc1)c1ccc(OCCCCN2CCCCC2)cc1 | -3.4 | -1.1 | -0.3 | -1.9 | -0.1 | 2.0 | . | .
c1ccc2cc(OCc3nc4ccccc4[nH]3)ccc2c1 | 0.3 | 0.0 | 2.6 | 3.9 | 4.8* | 10.8* | 14.7* | 7.6*
O=C(Oc1ccc(Cl)c2cccnc12)c1cccc([N+](=O)[O-])c1 | -0.4 | -0.2 | 0.1 | 3.4 | -0.2 | 1.3 | . | .
CN(C(=O)c1ccc2c(c1)S(=O)(=O)N=C1CCCCCN12)c1ccccc1 | 1.6 | -0.7 | -1.4 | 0.2 | 1.1 | 2.4 | . | .
CCN1CCN(S(=O)(=O)c2ccc(Cl)c(C(=O)NCCc3ccccc3)c2)CC1 | 2.1 | 0.1 | 0.8 | 2.5 | 5.6* | 6.9 | 3.1 | 2.7
Cc1cc(C(=O)CSc2nnc(N)s2)c(C)n1C1CC1 | 3.1 | 0.1 | 1.5 | 0.2 | 5.6* | 4.1 | 4.1* | 2.8
O=C(NNC(=S)Nc1ccccc1Cl)c1ccccc1Cl | 4.5 | 0.3 | 2.1 | 4.8 | 10.9* | 10.4 | 10.6* | 6.7*
COC(=O)Nc1ccc(S(=O)(=O)Nc2ccc(O)cc2)cc1 | -2.0 | -1.2 | -0.7 | -2.8 | -0.9 | -2.3 | . | .
Oc1ccc(C[C@H]2CNC(=S)N2CC2CCCN2C[C@H](Cc2ccccc2)N2C[C@H](Cc3ccc(O)cc3)N(CC3CCCCCC3)C2=S)cc1 (some centres not stated) | -3.8 | -1.3 | -1.0 | -0.4 | 4.9* | -1.2 | 1.6 | 0.9
Nc1nccc(-c2cccs2)n1 | 3.4 | -1.8 | -1.2 | 1.3 | 0.0 | -1.0 | . | .
CCN(CCn1cccn1)C(=O)c1cc(COc2ccccc2SC)on1 | 3.8 | -0.3 | 2.8 | 0.8 | 4.6* | 9.9 | 7.1* | 5.4*
COc1cccc(-c2nnc(-c3ccc4ccccc4c3)o2)c1 | 2.9 | -0.4 | 2.8 | 4.4 | 5.5* | 10.0 | 14.8* | 6.1*
COc1ccc(-c2csc(NC(=S)NC(=O)c3ccco3)n2)cc1 | 1.4 | -0.7 | 0.7 | 0.3 | 0.1 | 0.0 | . | .
Cc1cccc(NNC(=S)Nc2c(C)cccc2C)c1 | 2.5 | -1.4 | -0.8 | -1.4 | -0.5 | -2.5 | . | .
C/C(Cc1ccccc1)=N\NC(=O)c1ccccn1 | 4.9 | 0.0 | 1.7 | 3.4 | 8.5* | 12.3* | 2.9 | 1.2
CCOc1ccc(CCN2C(=S)N([C@@H](CC(C)C)CN3CCCC3CN3C(=S)NC[C@@H]3CC(C)C)C[C@@H]2Cc2ccccc2)cc1 (some centres not stated) | 1.1 | -0.7 | 0.9 | -0.6 | 4.8* | -2.1 | -2.4 | -1.6
CC(=O)Nc1ccc(-c2ccnc3c2CC(C(=O)NCc2ccccc2)O3)cc1 (configuration not stated) | 4.8 | 0.0 | . | 0.8 | 4.5* | -6.2 | 9.6* | -7.1
O=C(NNc1nc2cc3c(cc2s1)OCCO3)c1ccccc1 | 0.8 | -0.8 | 1.1 | 2.4 | 1.1 | 5.9 | . | .

Assay outcomes: PubChem BioAssay, The Scripps Research Institute Molecular Screening Center
